Common to all, as to assay type: functional
The target in assay [1] is Solute carrier family 2, facilitated glucose transporter member 1 (Homo sapiens) (UniProt P11166). Description: ST_JUDE_LEISH: Cytotoxicity at 2uM final concentration against transgenic Leishmania Mexicana promastigotes LmGLUT1 that are glucose transport deficient and complemented with the human glucose transporter GLUT1. Activity is measured by DNA content using SYBR green in vitro.

For assay [2], the target named is Hexose transporter 1 (Plasmodium falciparum) (UniProt O97467). Description: ST_JUDE_LEISH: Cytotoxicity at 2uM final concentration against transgenic Leishmania Mexicana promastigotes LmPfHT that are glucose transport deficient and complemented with the Plasmodium falciparum hexose transporter. Activity is measured by DNA content using SYBR green in vitro.
In assay [3] the target is Glucose transporter (Leishmania mexicana) (UniProt O61059). Description: ST_JUDE_LEISH: Cytotoxicity at 2uM final concentration against transgenic Leishmania Mexicana promastigotes LmGT2 that are glucose transport deficient and complemented with the L. Mexicana glucose transporter 2. Activity is measured by DNA content using SYBR green in vitro.

The term inhibition denotes the relative decrease from the control value, in per cent.

Chain of Solute carrier family 2, facilitated glucose transporter member 1 (Homo sapiens) (P11166 whole entry): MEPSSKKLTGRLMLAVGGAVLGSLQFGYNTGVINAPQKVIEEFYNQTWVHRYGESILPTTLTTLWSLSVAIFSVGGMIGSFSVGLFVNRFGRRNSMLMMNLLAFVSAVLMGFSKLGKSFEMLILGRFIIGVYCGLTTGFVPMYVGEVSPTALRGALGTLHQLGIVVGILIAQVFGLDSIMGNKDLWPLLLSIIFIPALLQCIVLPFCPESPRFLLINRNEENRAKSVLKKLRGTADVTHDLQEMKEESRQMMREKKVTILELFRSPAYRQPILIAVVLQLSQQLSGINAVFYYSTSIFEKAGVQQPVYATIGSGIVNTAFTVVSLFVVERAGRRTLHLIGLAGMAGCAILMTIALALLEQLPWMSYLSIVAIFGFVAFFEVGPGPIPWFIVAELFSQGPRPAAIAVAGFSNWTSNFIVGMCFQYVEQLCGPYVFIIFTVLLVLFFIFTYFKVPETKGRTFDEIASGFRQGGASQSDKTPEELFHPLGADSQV

As for `CS(=O)(=O)CCNCc1cccc(-c2cc3nccc(Nc4ccc(Oc5ccccc5)cc4)c3cc2Cl)c1`, the inhibition in assay [1] was -1.75%; in assay [2] it was 0.05%; in assay [3] it was -0.97%.

Regarding `Nc1cccc(CNCc2ccc(-c3cccc(-c4nc5cc(C(F)(F)F)ccc5[nH]4)c3)cc2)c1`, the results for the inhibition in assay [1], in assay [2] and in assay [3] were 0.23%, 1.1% and 1.02%, respectively.

As for `NCc1ccc(CNCc2ccc(-c3ccc(-c4nc5cc(F)ccc5[nH]4)cc3)cc2)cc1`, the inhibition amounted to 10.3% in assay [1], 5.39% in assay [2] and 5.05% in assay [3].

`COCCNCc1cccc(-c2cccc(CNC3CCN(Cc4ccccc4)CC3)c2)c1`: the inhibition in assay [1] was 2.73%; in assay [2] it was 2.84%; in assay [3] it was 2.88%.

Consider `CCN(CC)CCCN(C(=O)Nc1c(Cl)cncc1Cl)c1nc(-c2ccc(F)cc2)cs1`, for which the inhibition is 2.47% in assay [1], 2.42% in assay [2] and 3.83% in assay [3].

Turning to `CN(C)c1ccc(N2C(N)=NC(N)=NC23CCCC3)cc1`, the results for the inhibition in assay [1], in assay [2] and in assay [3] were -0.69%, -0.9% and -3.85%, respectively.

For the compound `c1ccc2c(c1)ncn2-c1ccnc(Nc2ccncc2)n1`, the inhibition in assay [1] amounted to 6.4%; in assay [2] it was 6.42%; in assay [3], 6.75%.

As for `Cc1noc(-c2cccs2)c1C(=O)NC(C)c1cccc2ccccc12` (stereo not given), the inhibition is -0.34% in assay [1], 0.45% in assay [2] and 0.18% in assay [3].

On to `CC(C)c1ccc2oc(-c3ccc(NC(=O)c4ccc([N+](=O)[O-])o4)cc3)nc2c1`, for which the inhibition came out at 10.9% in assay [1], 10.2% in assay [2] and 4.26% in assay [3].

As to `COc1cc(NC(=O)c2sc(-c3ccc(Cl)cc3)cc2NC(=O)c2ccncc2)ccc1OCCN1CCCC1`, the inhibition in assay [1] turned out to be 7.57%; in assay [2] it was 3.54%; in assay [3], 0.97%.

`Cc1ccc2nc(C)n(C3CCN(C(=O)Cc4ccc(F)c(F)c4)CC3)c2c1`: the values for the inhibition in assay [1], in assay [2] and in assay [3] were 2.56%, 2% and 2.78%, respectively.

Take `Cc1cc(CNC(=O)c2ccc(-c3ccc(-c4nc5cc(C(F)(F)F)ccc5[nH]4)s3)cc2)on1`: the figures for the inhibition in assay [1], in assay [2] and in assay [3] were 4.04%, 3.31% and 1.12%, respectively.

As to `Cc1ccc(NC(=S)NC2CCN(CCCCCNC(=O)/C=C/c3ccc(Cl)c(Cl)c3)CC2)cc1Cl`, the results for the inhibition in assay [1], in assay [2] and in assay [3] were -0.23%, -0.31% and -1.1%, respectively.

Turning to `O=C(Nc1cccc(C(F)(F)F)c1)N1CCOC(CCN2CCC3(CCc4ccccc43)CC2)(c2ccc(Cl)c(Cl)c2)C1` (stereo not given), the results for the inhibition in assay [1], in assay [2] and in assay [3] were 5.08%, 4.51% and 2.55%, respectively.

For `COc1cc2nc(NCC3CCCO3)n3nc(-c4ccccc4)nc3c2cc1OC` (stereo not given), the results for the inhibition in assay [1], in assay [2] and in assay [3] were 8.44%, 6.19% and 2.53%, respectively.

Turning to `NC1CCN(Cc2cccc(-c3ccc(-c4nc5cc(C(F)(F)F)ccc5[nH]4)cc3)c2)C1` (stereo not given), the inhibition in assay [1] was found to be 0.52%; in assay [2], 5.22%; in assay [3], 2.71%.

With `CCc1ccccc1N=C1c2c(cccc2[N+](=O)[O-])C(=O)C1C(C)=O` (stereo not given), the inhibition in assay [1] is -1.62%; in assay [2], -1.21%; in assay [3], -2.14%.

Take `O=C(Nc1cccc(OCCN2CCCC2)c1)Nc1ccc(Cl)c(Cl)c1`: the inhibition turned out to be 1.92% in assay [1], 2.15% in assay [2] and 4.58% in assay [3].

Turning to `CN1CCC(Oc2ccc(CN3CC[C@H](NC(=O)c4cccc(C#N)c4)C3)c3ccccc23)C1` (stereo not given in full), the inhibition in assay [1] was -0.8%; in assay [2] it was 1.42%; in assay [3], 2.12%.

Take `COc1ccc(N2CCN(CCCN3CCN(C(=O)c4ccc(/C=C/c5ccc(Cl)c(Cl)c5)cc4)CC3)CC2)c(OC)c1`: the inhibition in assay [1] was found to be 6.35%; in assay [2], 6.21%; in assay [3], 5.56%.

For the compound `CC(=O)N1CCC(C(=O)Nc2ccc(-c3cccc(-c4nc5cc(C(F)(F)F)ccc5[nH]4)c3)cc2)CC1`, the inhibition in assay [1] worked out at 0.57%; in assay [2], 3.33%; in assay [3], 1.24%.

On to `O=C(Nc1cccnc1)c1cc(C(=O)Nc2cccnc2)cc([N+](=O)[O-])c1`, for which the inhibition in assay [1] came to 0.86%; in assay [2], 3.44%; in assay [3], 0.83%.

In the case of `COc1cccc(C(=O)N2CCOC(CCN3CCC(c4ccccc4)CC3)(c3ccc(Cl)c(Cl)c3)C2)c1` (stereo not given), the inhibition in assay [1] was 0.55%; in assay [2], -0.77%; in assay [3], -0.26%.

On to `CN(Cc1cccc(O)c1)C1CCN(c2cc(NC(=O)c3ccc(F)cc3)ccn2)C1` (stereo not given), for which the figures for the inhibition in assay [1], in assay [2] and in assay [3] were 1.94%, 2.9% and 3.61%, respectively.

With `CCN(CC)CCn1c2ccccc2c2ccc(C(=O)Nc3ccc4sc(C)nc4c3)cc21`, the inhibition in assay [1] turned out to be 13.2%; in assay [2], 11.9%; in assay [3] it was 8.05%.

Consider `O=C(Nc1ccccc1)Nc1cccc(-c2cccc(-c3nc4cc(F)ccc4[nH]3)c2)c1`, for which the figures for the inhibition in assay [1], in assay [2] and in assay [3] were 2.45%, 2.61% and 1.59%, respectively.

Turning to `CC1CCNc2ccc(Cc3cnc(N)nc3N)cc21` (stereo not given), the figures for the inhibition in assay [1], in assay [2] and in assay [3] were 2.12%, 1.47% and 2.05%, respectively.

On to `COCCNCc1ccc(-c2ccccc2CNC2CCN(Cc3ccccc3)CC2)cc1`, for which the inhibition was 1.97% in assay [1], 2.36% in assay [2] and -0.28% in assay [3].

With `OCC1CCN(Cc2ccc(-c3ccc(-c4nc5cc(C(F)(F)F)ccc5[nH]4)s3)cc2)CC1`, the inhibition in assay [1] worked out at 1.82%; in assay [2], 0.23%; in assay [3], 1.7%.

Consider `N#Cc1ccccc1C1CCN(C2CCC(Nc3cc(-c4cccnc4)ccn3)CC2)CC1` (stereo not given), for which the figures for the inhibition in assay [1], in assay [2] and in assay [3] were 2.02%, 1.09% and 2.26%, respectively.

Turning to `CC(=O)N[C@H](C(=O)Nc1ccc(-c2cccc(-c3nc4cccc(C)c4[nH]3)c2)cc1)C(C)C`, the inhibition in assay [1] was determined as 1.35%; in assay [2], 3.2%; in assay [3], 2.45%.

Take `CCCC(=O)Nc1ccc(OCCCN(Cc2ccccc2F)c2ccc(C#N)c(C(F)(F)F)c2)cc1`: the inhibition in assay [1] came to 1.79%; in assay [2], 0.66%; in assay [3], 0.71%.

`Oc1cc(NCCCNC2CCc3c(Cl)cc(Cl)cc32)nc2ccccc12` (stereo not given): the results for the inhibition in assay [1], in assay [2] and in assay [3] were 0.63%, 0.11% and 3.08%, respectively.

In the case of `COc1ccc2nc3cc(Cl)ccc3c(NCCNCC(O)CO)c2n1` (stereo not given), the inhibition in assay [1] came to 7.93%; in assay [2], 6.76%; in assay [3] it was 5.98%.

Regarding `COc1cc2c(cc1S(=O)(=O)c1ccc(OCc3ccc(Cl)cc3)cc1)CCN(Cc1ccc(NC(C)=O)s1)CC2`, the inhibition in assay [1] is 4.82%; in assay [2] it was 4.31%; in assay [3] it was -0.61%.

The record behind these values is ChEMBL document CHEMBL3433997, “St. Jude Leishmania screening dataset” (2016).
